Compounds with a hit are over-represented: about 6.5% of the library has one in this group of screens.
Vaccinia Venus: vaccinia inhibition (Venus reporter); 0.46% of 330,000 active; AID 720580; Vaccinia virus Venus reporter expression, fluorescence; Potency, µM (doses to about 36.5 µM), for the others: at the highest dose activity change, negative = inhibition, usual class: inhibitors; calls by dose curve; tested in A549 cells; also: potency is read from the fitted curve at half-maximal effect; nearly all actives have a fitted effect of over 30% in size
Marburg entry inh: inhibitors of Marburg virus binding or cell entry; 1.8% of 300,000 active; Marburg virus pseudotyped entry inhibition, cell reporter; Potency, µM (top dose mostly 37.8 µM), for inactives: at the highest dose activity change, negative = inhibition, usual class: inhibitors; AID 540276; calls by dose curve; tested in HEK293 cells; also: potency is read from the fitted curve at half-maximal effect
Lassa entry inh: inhibitors of Lassa virus binding or cell entry; Lassa virus pseudotype entry inhibition, cell reporter; Potency, µM (highest dose often 37.9 µM), without a hit: at the highest dose activity change, negative = inhibition, actives largely listed as inhibitors; 1.2% of 300,000 active; AID 540256; calls by dose curve; tested in HEK293 cells; also: potency is read from the fitted curve at half-maximal effect; nearly all actives have a fitted effect of over 50% in size
FMDV antiviral: antivirals against foot and mouth disease virus. FMDV antiviral cell-based qHTS. Potency, µM (highest dose often 57.9 µM), for the others: top-dose activity change, negative = inhibition, most hits filed as inhibitors. 1.2% of 410,000 active; calls by dose curve; tested in HEK293T cells; also: read-out not given here; potency is read from the fitted curve at half-maximal effect; nearly all actives have a fitted effect of over 45% in size
HCMV antiviral: inhibitors of human cytomegalovirus; HFF cells, HCMV-luciferase reporter, 72 h; hits give low values; 4.5% of 410,000 active; AID 1259415; activity change, negative = inhibition, % at 57.5 µM; in the data active = activity change below about -60%; inconclusive = no clear call, values can overlap the other calls; inactive = above about -39%
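After 16 h attachment at 37C, HFF cells received test compound and HCMV-luciferase (1 PFU/cell); reporter luminescence read 72 h later, data normalized against buffer-only and known inhibitor Salinomycin.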
Vaccinia mCherry: inhibitors of vaccinia virus infection (mCherry reporter signal); Vaccinia virus mCherry reporter infection, fluorescence; Potency, µM (series often up to 36.5 µM), inactives show top-dose activity change, negative = inhibition, usual class: inhibitors; 0.63% of 310,000 active; AID 720579; calls by dose curve; tested in A549 cells; also: potency is read from the fitted curve at half-maximal effect; nearly all actives have a fitted effect of over 35% in size
An asterisk follows results filed as active; i = inactive; ? = inconclusive; . = not tested or not shown; + = active, no number; ! = not active in a repeat; [ ] = another dose, or the depositor's remark. % is scaled to controls: 0 for no effect and ±100 for the full control effect.

SMILES | Vaccinia Venus | Marburg entry inh | Lassa entry inh | FMDV antiviral | HCMV antiviral | Vaccinia mCherry
CCOc1ccc(CNC(=O)c2ccc3c(c2)N(Cc2ccccc2)CCS3)cc1 | -22.8% | ? | . | 12.7% | -28.4 | -24.4%
CSc1ccccc1NC(=O)COC(=O)CCc1ccccc1 | -5.6% | 5.9%[46.1 µM] | 4.5% | 4.7% | -61.5* | i
CCC(=O)Nc1ccc2nc(SCCOc3cccc(C)c3)sc2c1 | -11.7% | -1.9%[46.1 µM] | -11.6%[46.1 µM] | -25.4% | -63.5* | -4.5%
O=[N+]([O-])c1cc(C(F)(F)F)cc([N+](=O)[O-])c1NCCNC(=S)Nc1ccc(Cl)c(Cl)c1 | ? | ? | ? | -22.7% | -92.7* | ?
O=C1/C(=C/c2cccs2)SC(=S)N1CCC(=O)N1CCCCC1CCO (stereo not given) | -20.4% | ? | 16.4%[46.1 µM] | 0.0% | -95.7* | ?
Cc1ccc(NC(=O)/C=C\C(=O)N(c2ccc(C(C)C)cc2)C(C(=O)NCc2ccco2)c2ccc(F)cc2)cc1 (stereo not given) | ? | . | -28.8%[46.1 µM] | -28.2% | -81.8* | ?
CCCCCNC(=O)C1(C)CCc2nc3ccccc3n21 (stereo not given) | . | . | . | . | 52.2 | .
Cc1ccccc1CCNC(=O)c1ccc2c(c1)nc1n2CCCCC1 | -14.3% | . | ? | ? | -78.2* | -18.1%
C=CC[n+]1c(-c2ccc(C)cc2)csc1Nc1c(C)n(C)n(-c2ccccc2)c1=O | -11.8% | ? | ? | -18.5% | ? | -26.6%
Cc1cc(=O)n2c3c(c4c(cc13)c(CN(C)C)cc(=O)n4C)OC2 | -5.6% | ? | -14.5% | 5.7% | -72.0* | 13.3%
CC1(C)CC(=O)C2=C(C1)N=c1s/c(=C/c3ccc(F)c(F)c3)c(=O)n1C2c1ccc(F)cc1 (stereo not given) | 2.9% | -24.5% | 5.4% | ? | -7.5 | -8.3%
CCOc1ccc2[nH]c(C(=O)N/N=C/c3ccc(OC)cc3)cc2c1 | ? | ? | ? | -11.9% | -34.6 | ?
Cn1cc([N+](=O)[O-])c(C(=O)Nc2ccc3nc(-c4ccccc4)[nH]c3c2)n1 | ? | ? | 5.0% | 16.6% | -83.2* | ?
Fc1ccccc1Cn1c(-c2ccccc2)nc2ccccc21 | -7.2% | -19.2%[46.1 µM] | ? | ? | -61.3* | 4.3%
Cc1ccc(NS(=O)(=O)c2ccc(-c3cc(C)no3)cc2)c(Br)c1 | -20.6% | . | ? | -18.8% | -22.0 | -23.3%
COc1ccc(OC)c(CCNC(=O)c2cc3c(-c4ccccc4F)nn(C)c3s2)c1 | ? | ? | ? | ? | -89.9* | ?
COc1cc2c(cc1OC)C(C)=NCC2 | 11.0% | . | . | ? | 0.0 | -1.1%
COc1ccccc1NS(=O)(=O)c1cccc(NC(=O)Nc2cccc(Cl)c2)c1 | ? | ? | 12.6µM* | ? | -94.7* | ?
O=C(NNC(=O)c1cccnc1SCc1cccc([N+](=O)[O-])c1)c1cccnc1 | 12.3% | -17.9% | -0.8% | 0.0% | -5.8 | -7.2%
COc1ccc(CN2CCc3c(c(=O)n4ncc(C(=O)N5CCN(c6ccccc6F)CC5)c4n3C)C2)cc1 | -13.2% | . | -6.0%[46.1 µM] | ? | ? | -6.9%
COc1ccc(S[C@]2(c3nc(-c4cccnc4)no3)CC(=O)N[C@@H]2c2ccc(OC)cc2)cc1 | . | . | . | . | 23.5 | .
O=C(Cc1c(Cl)cccc1Cl)OCC(=O)N1CCc2ccccc2C1 | -10.0% | 30.0% | 25.5% | 2.8% | -101.3* | i
COc1ccc(N=C(N)SCc2ccccn2)cc1 | 11.2µM* | -23.5% | ? | -6.9% | -17.4 | 11.2µM*
CN(Cc1ccccc1)C(=O)CN1C(=O)COc2ccc(S(=O)(=O)N3CCCC3)cc21 | -5.3% | 5.1%[46.1 µM] | 2.8%[46.1 µM] | 21.9% | -7.7 | -16.6%
C[C@H]1CC[C@]2(NC1)O[C@H]1C[C@H]3[C@@H]4CC[C@H]5C[C@@H](O[C@@H]6O[C@H](CO)[C@H](O[C@@H]7O[C@H](CO)[C@@H](O)[C@H](O[C@@H]8OC[C@@H](O)[C@H](O)[C@H]8O)[C@H]7O[C@@H]7O[C@H](CO)[C@@H](O)[C@H](O)[C@H]7O)[C@H](O)[C@H]6O)CC[C@]5(C)[C@H]4CC[C@]3(C)[C@H]1[C@@H]2C | ? | . | . | 25.1µM* | . | ?
SMILES | Vaccinia Venus | Marburg entry inh | Lassa entry inh | FMDV antiviral | HCMV antiviral | Vaccinia mCherry
CCOc1ccc(OCc2ccc(C(=O)O)o2)cc1 | -10.2% | ? | ? | 8.91µM* | 29.9 | -15.7%
O=C1c2ccccc2NC(c2ccc(-c3ccc(Br)cc3)o2)N1O (stereo not given) | . | ? | -6.5% | -15.8% | -72.4* | .
CCOC(=O)C(C)C(C)=O (stereo not given) | ? | . | . | -16.2% | . | 0.316µM*
COCCn1cnc2c1c(=O)n(Cc1ccc(C#N)cc1)c(=O)n2Cc1ccccc1 | 2.3% | ? | -16.4%[46.1 µM] | 0.6% | -60.6* | -6.3%
O=C(Nc1ccccc1N1CCCC1)c1ccc([N+](=O)[O-])o1 | . | . | . | 0.0% | -70.7* | .
Cc1[nH]c2ccccc2c1C(=O)CSC(=S)N1CCN(C)CC1 | . | . | . | 41.0% | -62.1* | .
Cc1cccc(C)c1Nc1nnc(SCc2cc([N+](=O)[O-])cc3c2OCOC3)s1 | . | ? | -3.2% | ? | -24.1 | .
COc1ccc(N(C(=O)c2ccc(C(C)(C)C)cc2)S(=O)(=O)c2ccc(Cl)cc2)cc1 | -4.1% | . | ? | 3.1% | -17.2 | -14.6%
COC(=O)[C@@H]1Cc2c([nH]c3ccccc23)C(C)(C)N1C(=O)CCl | ? | 7.08µM* | 7.94µM* | ? | -99.2* | ?
COC(=O)c1ccccc1C(=O)N1CCc2c(cnc(C)c2CNC(=O)c2ccccc2F)C1 | -5.2% | . | . | -0.9% | . | -11.1%
O=C(Nc1ccc(Br)cc1F)c1cnn2c1NC(=C1CC1)C=C2C(F)F | -14.3% | . | . | . | . | -16.3%
Nc1ccc(C(=O)OCC(=O)N2CCc3ccccc3C2)cc1[N+](=O)[O-] | -14.0% | 24.4% | ? | -6.4% | -20.2 | -2.8%
CCOC(=O)Cn1nnnc1CN(Cc1ccc(OC)cc1)Cc1cc2cc(C)ccc2[nH]c1=O | -7.8% | -9.8% | ? | . | 13.9 | -10.7%
CN(C)CCNC(=O)c1cccc2ccc(-c3ccc(-c4ccccc4)cc3)nc12 | 12.6µM* | ? | ? | 0.0% | 8.4 | ?
CCc1ccc2oc(-c3cc(NC(=O)c4cc([N+](=O)[O-])ccc4N4CCOCC4)ccc3Cl)nc2c1 | -5.8% | ? | 0.9%[46.1 µM] | 31.9% | 23.6 | 9.6%
CCC(=O)NC(=S)Nc1ccc(NC(=O)c2ccc(OC)cc2)cc1 | -0.5% | -29.5% | -5.9% | -6.6% | -21.1 | -11.5%
NS(=O)(=O)c1ccc(Nc2nc(-c3ccc(F)cc3)cs2)cc1 | -16.6% | ? | -0.6% | ? | -26.9 | ?
CSc1ccc(CNc2cccc3ccccc23)cc1 | 19.6% | ? | ? | . | -63.7* | -6.1%
O=C1C(Nc2ccccc2)=CC(=O)c2ncccc21 | -22.8%[60.7 µM] | . | . | ? | . | -7.3%[60.7 µM]
Cc1ccc(S(=O)(=O)N(CC(=O)N2CCCCCC2)c2ccccc2)cc1 | . | 25.5% | 6.51µM* | 63.5% | -4.5 | .
